Hits are enriched below; roughly 2.3% of the tested compounds scored in any of these assays.
M1 PAM parental = counter-screen for M1 PAMs: effect in parental CHO-K1 cells; AID 602247; ATP EC20, Fluo-8 calcium fluorescence; 0% at ATP EC20, 100% at ATP max; activation, % at 3 µM; 0.02% of 360,000 active;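 active = activation above the run cutoff, the mean activation of all test compounds plus 3 SD, cut at about 40% in these data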;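 also: peak over basal fluorescence ratio in a 140 s read after ATP addition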
CHRM1 antagonist = blocks human M1 muscarinic receptor | P11229 | CHO-K1 hM1, Fluo-8 calcium fluorescence, ACh EC80 antagonist | inhibition, % at 3 µM | 1.3% of 360,000 active | AID 588852;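 active = percent inhibition above its own plate's cutoff, namely the mean of that plate's compound wells plus 3 SD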;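 also: peak over basal fluorescence ratio during 140 s after agonist addition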
Target sequence (P11229 whole entry, looked up): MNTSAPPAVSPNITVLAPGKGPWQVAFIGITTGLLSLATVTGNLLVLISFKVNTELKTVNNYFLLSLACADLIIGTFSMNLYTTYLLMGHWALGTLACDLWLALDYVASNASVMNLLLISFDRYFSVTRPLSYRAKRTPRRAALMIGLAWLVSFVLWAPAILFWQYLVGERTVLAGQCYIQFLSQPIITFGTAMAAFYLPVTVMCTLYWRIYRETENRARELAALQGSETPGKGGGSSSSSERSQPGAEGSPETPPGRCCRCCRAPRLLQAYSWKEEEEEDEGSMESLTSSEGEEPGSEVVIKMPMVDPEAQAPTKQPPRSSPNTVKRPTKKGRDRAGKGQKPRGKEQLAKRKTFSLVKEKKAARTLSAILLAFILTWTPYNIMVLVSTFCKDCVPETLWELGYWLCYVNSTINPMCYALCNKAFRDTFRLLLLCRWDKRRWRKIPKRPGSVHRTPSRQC
CHO-K1 Ca antag = nonselective inhibitor or artifact in parental CHO-K1 cells. 0.6% of 360,000 active. ATP-induced calcium, Fluo-8 fluorescence. inhibition, % at 3 µM;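 active = inhibition above a per-plate cutoff, the plate's mean sample inhibition plus 3 SD, cut at about 24% in these data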
CHRM1 agonist = agonists of human M1 muscarinic receptor; P11229; CHO-K1 hM1, Fluo-8 calcium fluorescence, agonist mode; 0% DMSO, 100% acetylcholine EC100; activation, % at 3 µM; 0.33% of 360,000 active; AID 588814;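 active = activation above the run's mean compound activation plus 3 SD, cut at about 16% in these data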;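 also: peak over basal fluorescence ratio within a 140 s kinetic read after compound addition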
M1 PAM = human CHRM1 positive allosteric modulation; CHO-K1 hM1, Fluo-8 calcium fluorescence, ACh EC20; 0% = ACh EC20, 100% = maximal ACh; activation, % at 3 µM; 0.088% of 360,000 active; AID 588819; in the data active = activation above about 19%, passing the limit was not always enough
CHO-K1 Ca ag = nonselective activator or artifact in parental CHO-K1 cells. Fluo-8 calcium fluorescence; scaled to maximal ATP response, vehicle zero. activation, % at 3 µM. 0.48% of 360,000 active; in the data active = activation above about 15%;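 also: untransfected CHO-K1 host cells lacking M1 receptor as counterscreen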
Of the large screens only hits and unclear results are named; the others gave an inactive call.

CSc1nnc2c3ccccc3n(CCc3ccccc3)c2n1	none
O=C(CCc1nc(-c2ccc(Cl)cc2)no1)NC1CCCCC1	CHO-K1 Ca ag 17
O=C(Nc1ccnn1C1CCN(Cc2cc(Cl)ccc2O)CC1)C1CC1	none
C=CCn1c(CNC(=O)c2ccccc2F)nnc1SCC(=O)N1CCOCC1	none
O=C(CC(=O)N/N=C/c1cccs1)NCc1ccccc1	CHO-K1 Ca ag 16
O=C1/C(=C\c2cc([N+](=O)[O-])ccc2O)SC(=S)N1Cc1ccc(Cl)cc1	CHRM1 antagonist 36, CHRM1 agonist 23
O=C(NCc1ccccc1)c1noc2c1CCCCC2	none
NC(=O)c1ccc(NC(=O)COc2coc(CN3CCc4ccccc4C3)cc2=O)cc1	CHO-K1 Ca ag 16
CCc1nnc(NS(=O)(=O)c2ccc(Nc3ccc4nonc4c3[N+](=O)[O-])cc2)s1	CHO-K1 Ca antag 29
O=C(NC1CCCC1)C(c1ccccc1F)N(C(=O)Cc1cccs1)c1ccc2c(c1)OCCO2 (stereo unspecified)	CHO-K1 Ca ag 23.9
CC(=O)Nc1ccc(/C=N/N2C(=O)NC(C)(c3ccc(OC(F)F)cc3)C2=O)cc1 (stereo unspecified)	CHRM1 agonist 27
C=CCN(C(=O)CN1CCCCC1)c1nc(-c2ccccc2)cs1	CHRM1 antagonist 25
Cc1ccc(/C=C2\SC(=S)N(CCC(=O)N3CCCCC3)C2=O)cc1	none
O=C(Nc1ccc(N2C(=O)CCC2=O)cc1Cl)c1cccs1	none
Cc1nn(C)c(C)c1CN(C)S(=O)(=O)c1ccc2ccccc2c1	CHRM1 antagonist 24, CHO-K1 Ca antag 25
COC(=O)c1sc(NC(=O)CSc2nnnn2-c2ccc(C)cc2C)nc1C	CHO-K1 Ca antag 26
COc1cccc(-c2cc(CNC(=O)[C@H]3O[C@@H](n4ccc(N)nc4=O)[C@H](O)[C@@H]3O)no2)c1	none
Cn1nccc1C(=O)Nc1ccc2c(c1)OCO2	none
CCn1c(SCc2ccc(C(=O)Nc3cc(C)cc(C)c3)cc2)nnc1-c1ccncc1	CHRM1 antagonist 31
Cc1ccc(NC(=S)NCc2ccccc2)cc1[N+](=O)[O-]	none
CCOC(=O)N1CCC(NC(=O)C2CCN(Cc3nc(-c4ccc(CC)cc4)oc3C)CC2)CC1	none
COc1ccc(C(CC(=O)Nc2nccs2)C(C)C)cc1 (stereo unspecified)	CHO-K1 Ca ag 19
CCCCCCC(C)OC(=O)Nc1cccc2ccccc12 (stereo unspecified)	none
Cc1cc(CSc2ccccc2)ccc1NC(=O)c1ccc(Cl)c([N+](=O)[O-])c1	CHO-K1 Ca antag 28
Cc1nnc(N2CCCC(C(=O)NCc3cccc(F)c3)C2)c2nn(-c3ccccc3)c(C)c12 (stereo unspecified)	none
CCCCNC(=O)C1(C)CCCCN1C(=O)c1ccc(C#N)cc1 (stereo unspecified)	none
COc1ccccc1OCC(=O)Nc1cccc(-c2nnc(-c3ccco3)o2)c1	CHRM1 antagonist 24
COc1cc(OC)nc(Oc2cc(C=O)ccc2OC)n1	none
O=C(NCc1ccc(F)cc1)Nc1cccc(Cl)c1	CHO-K1 Ca antag 31
CCN(CC)Cc1cc(Oc2ccc(O)c(CN(CC)CC)c2)ccc1O	CHRM1 antagonist 35
CN(C)C(=O)CCc1ccc2c3c([nH]c2c1)[C@]1(C)[C@@H](C(=O)N2CCOCC2)C[C@H](CC(=O)NCCN2CCOCC2)C(=O)N1CC3	CHO-K1 Ca antag 24
CC(=O)c1cnc2c(-c3ccc(Cl)cc3)cnn2c1C	CHO-K1 Ca antag 30
COc1cc(C)ccc1OCc1cc(C(=O)N(Cc2c(C)nn(C)c2C)C2CC2)no1	CHO-K1 Ca ag 18.3
CC(CN1CCCC1)OC(=O)C(c1ccccc1)c1ccccc1 (stereo unspecified)	none
O=C1c2ccccc2C(=O)N1c1ccc(S(=O)(=O)N2CCCCC2)cc1	none
CN(C)c1ccc(/C=C2\SC(=S)N(Nc3ncc(C(F)(F)F)cc3Cl)C2=O)cc1	CHRM1 antagonist 61, CHO-K1 Ca antag 39, CHRM1 agonist 37, CHO-K1 Ca ag 21
O=S(=O)(c1ccc(Cl)cc1)N1CCN(C2CCN(Cc3ccccc3)CC2)CC1	CHRM1 antagonist 37
O=C(CN1CCN(S(=O)(=O)c2ccc(Br)cc2)CC1)Nc1ccc(F)cc1	none
O=C(Nc1ccc(S(=O)(=O)N2CCCC2)cc1)c1ccc(CN2CCc3ccccc3C2)cc1	CHRM1 antagonist 39
CCN1CCN(c2ccc(S(=O)(=O)N3CCOCC3)cc2NC(=O)c2cc(F)c(F)c(F)c2F)CC1	none
CN(C)Cc1cc(C(F)(F)F)ccc1C(O)(c1ccccc1)c1ccccc1	CHRM1 antagonist 101
Cc1cccn2c(NC(=O)c3ccccc3F)c(-c3ccccc3)nc12	none
CN(C)c1ccc(/C=C/C(=O)c2cccnc2)cc1	CHRM1 agonist 60, CHO-K1 Ca ag 65
COC(=O)c1ccccc1OCCN1CCCCCC1	none
CCN(CC)Cc1cc(CCNC(=O)c2ccc(Cl)cc2)ccc1O	none
Cc1onc(-c2ccccc2)c1C(=O)NC(=S)NNC(=O)c1ccc(O)cc1O	none
CC(C)(C)c1ccc(S(=O)(=O)N2CCSC2)cc1	CHRM1 antagonist 39
Cc1ccc(S(=O)(=O)Nc2ccc(O)c3ccccc23)c(C)c1	CHO-K1 Ca antag 27
CCN(CC)CC#Cc1ccc(C)cc1	none
O=C(c1ccc(CSc2nc3ccncc3[nH]2)cc1)N1CCN(c2cccc(Cl)c2)CC1	CHRM1 antagonist 36
CC(O)c1nc2ccccc2n1C/C=C/c1ccccc1 (stereo unspecified)	none
CC(C)Cn1c(N)c(C(=O)COC(=O)CC23CC4CC(CC(C4)C2)C3)c(=O)n(C)c1=O	CHRM1 antagonist 32.7
CCOc1ccc(CCNC(=O)c2cc(C)nn2-c2ccccc2)cc1	none
Cc1ccc(C(=O)NCC(=O)OCC(=O)Nc2cc(S(=O)(=O)N3CCOCC3)ccc2C)cc1	none
S=c1[nH]nc(COc2ccccc2)n1/N=C/c1c(Cl)cccc1Cl	none
CC(Nc1ccc2ccccc2c1)C(=O)N/N=C/c1ccncc1 (stereo unspecified)	none

Bioassay records deposited in PubChem BioAssay by The Scripps Research Institute Molecular Screening Center.
